Reference: PubChem BioAssay (EPA / NIEHS)
Several values for one entry are separate records, joined by “and”; a condition that tells them apart may be missing. Identical values can stand only once. Results filed as inconclusive are left out. Where a structure was tested more than once in an assay, its records may differ in their call. Activity calls are given as the source filed them. The calls were made as follows, unless noted: active = hit-call score of the fitted dose curve at least 0.9, where 1 is the maximum; inactive = score below 0.9.

Tests used:
[1] = target: human RAR-related Orphan Receptor beta (RORb), RORB (gene 6096) (UniProt Q92753); test: ATG_RORb_TRANS: Attagene TRANS-FACTORIAL HepG2 Assay for human RAR-related Orphan Receptor beta (RORb) (AID 2283010; active = hit-call score of the fitted dose curve at least 0.9, where 1 is the maximum)
Outline: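 Transfect HepG2 with multiple GAL4-UAS reporter transcription units; dose chemicals for 24 h; isolate RNA, reverse-transcribe and PCR-amplify reporter sequences; label, digest and resolve fragments by capillary electrophoresis; fit increases relative to DMSO.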

[2] = target: human RAR-related Orphan Receptor gamma (RORg), RORC (gene 6097) (UniProt P51449); test: ATG_RORg_TRANS: Attagene TRANS-FACTORIAL HepG2 Assay for human RAR-related Orphan Receptor gamma (RORg) (AID 2283011; active = hit-call score of the fitted dose curve at least 0.9, where 1 is the maximum)
Outline: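 Transient MRTU transfection of HepG2 (TRANS format, exogenous NR-Gal4 chimera). 24 h dosing. Total RNA → oligo(dT) RT → PCR → 6-FAM labelling → HpaI cut → CE. Gain vs DMSO.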

[3] = target: Retinoic acid receptor RXR-alpha (Homo sapiens) (UniProt P19793); test: ATG_RXRa_TRANS: Attagene TRANS-FACTORIAL HepG2 Assay for human Retinoid X Receptor alpha (RXRa) (AID 2283012; active = hit-call score of the fitted dose curve at least 0.9, where 1 is the maximum)
Outline: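 Measures exogenous chimeric NR-GAL4 activity in transfected HepG2 liver cells after 24 h of dosing. Induced reporter mRNA was detected by RT-PCR with capillary electrophoresis, and gain of signal was analysed against DMSO.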

[4] = target: human Retinoid X Receptor beta (RXRb), RXRB (gene 6257) (UniProt P28702); test: ATG_RXRb_TRANS: Attagene TRANS-FACTORIAL HepG2 Assay for human Retinoid X Receptor beta (RXRb) (AID 2283013; active = hit-call score of the fitted dose curve at least 0.9, where 1 is the maximum)
Outline: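 Chimeric receptor-Gal4 activity was assessed in transiently transfected human HepG2 cells after 24 h exposure. Transcripts from GAL4-UAS reporters were quantified by fluorescent RT-PCR and capillary electrophoresis, with DMSO as negative control and baseline.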

[5] = read-out: E-selectin (Homo sapiens) (UniProt P16581); test: BSK_3C_Eselectin: BioMAP Diversity Plus: 3C Assay for Eselectin Biomarker Activity (AID 2283015); details: primary human endothelial cells (HUVEC); actives raise or lower the signal
Outline: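 HUVEC, 3C stimulation; compound exposure 24 h; E-selectin by ELISA; gain- or loss-of-signal fitted bidirectionally vs DMSO baseline.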

[6] = read-out: Interleukin-1 alpha (IL1a), IL1A (gene 3552); test: BSK_BE3C_IL1a: BioMAP Diversity Plus: BE3C Assay for Interleukin-1 alpha (IL1a) Biomarker Activity (AID 2283016); details: primary human bronchial epithelial cells; actives raise or lower the signal
Outline: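 Signal from IL-1a ELISA, taken 24 h after chemical dosing of human bronchial epithelial cells, is compared with DMSO as baseline using bidirectional curve fitting.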

[7] = read-out: Monocyte Chemoattractant Protein-1 (MCP1), CCL2 (gene 6347); test: BSK_3C_MCP1: BioMAP Diversity Plus: 3C Assay for Monocyte Chemoattractant Protein-1 (MCP1) Biomarker Activity (AID 2283017); details: primary human endothelial cells (HUVEC); actives raise or lower the signal
Outline: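 HUVEC, 3C system; 24 h chemical exposure; MCP-1 by ELISA; bidirectional curve fit vs DMSO baseline.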

[8] = read-out: Monocyte Chemoattractant Protein-1 (MCP1), CCL2 (gene 6347); test: BSK_4H_MCP1: BioMAP Diversity Plus: 4H Assay for Monocyte Chemoattractant Protein-1 (MCP1) Biomarker Activity (AID 2283018); details: primary human endothelial cells (HUVEC); actives raise or lower the signal
Outline: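 Endothelial cells from umbilical vein were treated with test chemical, then after 24 h MCP-1 levels were quantified by ELISA; endpoint values came from bidirectional fitting with DMSO as baseline of activity.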

[9] = read-out: Human Leukocyte Antigen - DR isotype (HLADR), HLA-DRA (gene 3122); test: BSK_3C_HLADR: BioMAP Diversity Plus: 3C Assay for Human Leukocyte Antigen - DR isotype (HLADR) Biomarker Activity (AID 2283019); details: primary human endothelial cells (HUVEC); actives raise or lower the signal
Outline: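 HUVEC, 3C stimulation, 24 h post-dose; HLA-DR by ELISA; bidirectional curve fit vs DMSO baseline; gain or loss of signal scored.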

[10] = read-out: Interleukin-8 (IL8), CXCL8 (gene 3576); test: BSK_3C_IL8: BioMAP Diversity Plus: 3C Assay for Interleukin-8 (IL8) Biomarker Activity (AID 2283020); details: primary human endothelial cells (HUVEC); actives raise or lower the signal
Outline: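 Endothelial primary cells of human umbilical vein origin are dosed with chemical; after 24 h the IL-8 biomarker is measured by ELISA, and concentration–response is fitted in both directions versus DMSO.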

[11] = read-out: Monokine induced gamma interferon (MIG), CXCL9 (gene 4283); test: BSK_3C_MIG: BioMAP Diversity Plus: 3C Assay for Monokine induced gamma interferon (MIG) Biomarker Activity (AID 2283021); details: primary human endothelial cells (HUVEC); actives raise or lower the signal;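 as to AC50: MIG protein level measured by immunoassay in the treated endothelial cultures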
Outline: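 Endothelial primary cells (human umbilical vein) are dosed with test chemical in the 3C system. MIG levels are measured by ELISA at 24 h and fitted in both directions relative to DMSO.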

[12] = target: human Vitamin D Receptor (VDR), VDR (gene 7421) (UniProt P11473); test: ATG_VDR_TRANS: Attagene TRANS-FACTORIAL HepG2 Assay for human Vitamin D Receptor (VDR) (AID 2283022; active = hit-call score of the fitted dose curve at least 0.9, where 1 is the maximum)
Outline: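 RT-PCR/capillary electrophoresis read-out of reporter mRNA induction in transiently transfected HepG2; 24 h dosing; chimeric NR-Gal4 (TRANS format); gain-of-signal fit against DMSO baseline.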

[13] = BSK_3C_SRB: Viability Assessment in the BioMAP Diversity Plus: 3C Assay (AID 2283023); details: primary human endothelial cells (HUVEC);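 also: fitted both ways against DMSO so a hit may be signal rise or drop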
Outline: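 HUVEC, 24 h post-dose; 10% TCA fix, 0.1% SRB stain, A560 nm. Bidirectional curve fit vs DMSO negative control.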

[14] = read-out: Matrix Metallopeptidase 1 (MMP1), MMP1 (gene 4312); test: BSK_BE3C_MMP1: BioMAP Diversity Plus: BE3C Assay for Matrix Metallopeptidase 1 (MMP1) Biomarker Activity (AID 2283024); details: primary human bronchial epithelial cells; actives raise or lower the signal
Outline: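 MMP1 signal, measured by ELISA after a 24 h chemical exposure of human primary bronchial epithelial cells, is analysed with bidirectional fitting using DMSO as negative control.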

[15] = BSK_4H_SRB: Viability Assessment in the BioMAP Diversity Plus: 4H Assay (AID 2283027); details: primary human endothelial cells (HUVEC);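 also: cells exposed to compound for 24 h before staining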;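 as to AC50: curves fitted both ways versus DMSO so AC50 may be loss or gain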
Outline: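 Cytotoxicity readout: sulforhodamine B (0.1%) staining of total protein after 10% TCA fixation, measured at 560 nm in human umbilical vein endothelium at 24 h. DMSO set the baseline; fitting was bidirectional.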

[16] = read-out: Thrombomodulin, THBD (gene 7056); test: BSK_3C_Thrombomodulin: BioMAP Diversity Plus: 3C Assay for Thrombomodulin Biomarker Activity (AID 2283029); details: primary human endothelial cells (HUVEC); actives raise or lower the signal
Outline: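 Endothelial cells from umbilical vein are dosed with test chemical and incubated 24 h. Thrombomodulin is then quantified by ELISA, with DMSO serving as negative control and activity baseline.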

[17] = target: human Thyroid Receptor alpha (THRa1), THRA (gene 7067) (UniProt P10827); test: ATG_THRa1_TRANS: Attagene TRANS-FACTORIAL HepG2 Assay for human Thyroid Receptor alpha (THRa1) (AID 2283014; active = hit-call score of the fitted dose curve at least 0.9, where 1 is the maximum)
Outline: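 Transient HepG2 transfection, NR-Gal4 chimera driving GAL4-UAS reporters; 24 h compound exposure; total RNA, oligo(dT) RT, PCR, fluorescent primer extension, capillary electrophoresis. Upward direction vs DMSO control.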

[18] = BSK_BE3C_SRB: Viability Assessment in the BioMAP Diversity Plus: BE3C Assay (AID 2283028); details: primary human bronchial epithelial cells;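 as to AC50: fitted both ways so AC50 may mark signal gain or loss versus DMSO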
Outline: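 Primary human bronchial epithelium; chemical dosing, 24 h; 10% TCA fix, 0.1% SRB stain, A560; bidirectional fit vs DMSO baseline.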

[19] = BSK_3C_Vis: BioMAP Diversity Plus: 3C Assay for Morphology Visualization (AID 2283025); details: primary human endothelial cells (HUVEC);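 also: fitted both ways so gain or loss versus DMSO counts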
Outline: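 Morphology read by light microscopy serves as a background control for the multiplexed 3C assay in human umbilical vein endothelial cells, taken 24 h after dosing, with DMSO as the negative control and bidirectional curve fitting.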

Measured: AC50

Chain of human Vitamin D Receptor (VDR), VDR (gene 7421) (P11473 whole entry, looked up, the tested form may be a part): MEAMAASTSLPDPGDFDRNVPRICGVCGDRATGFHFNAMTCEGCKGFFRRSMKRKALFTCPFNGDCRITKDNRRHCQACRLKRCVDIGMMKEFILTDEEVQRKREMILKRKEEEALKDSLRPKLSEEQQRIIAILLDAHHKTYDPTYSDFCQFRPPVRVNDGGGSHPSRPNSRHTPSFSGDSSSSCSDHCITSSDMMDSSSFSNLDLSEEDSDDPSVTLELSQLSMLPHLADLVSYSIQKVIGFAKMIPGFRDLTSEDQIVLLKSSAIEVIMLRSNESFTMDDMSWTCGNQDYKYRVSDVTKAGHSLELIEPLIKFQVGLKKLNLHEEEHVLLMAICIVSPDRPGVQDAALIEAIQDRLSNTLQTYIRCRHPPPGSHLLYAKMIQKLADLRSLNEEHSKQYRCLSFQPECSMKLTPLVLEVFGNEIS
Chain of E-selectin (Homo sapiens) (P16581 whole entry, looked up): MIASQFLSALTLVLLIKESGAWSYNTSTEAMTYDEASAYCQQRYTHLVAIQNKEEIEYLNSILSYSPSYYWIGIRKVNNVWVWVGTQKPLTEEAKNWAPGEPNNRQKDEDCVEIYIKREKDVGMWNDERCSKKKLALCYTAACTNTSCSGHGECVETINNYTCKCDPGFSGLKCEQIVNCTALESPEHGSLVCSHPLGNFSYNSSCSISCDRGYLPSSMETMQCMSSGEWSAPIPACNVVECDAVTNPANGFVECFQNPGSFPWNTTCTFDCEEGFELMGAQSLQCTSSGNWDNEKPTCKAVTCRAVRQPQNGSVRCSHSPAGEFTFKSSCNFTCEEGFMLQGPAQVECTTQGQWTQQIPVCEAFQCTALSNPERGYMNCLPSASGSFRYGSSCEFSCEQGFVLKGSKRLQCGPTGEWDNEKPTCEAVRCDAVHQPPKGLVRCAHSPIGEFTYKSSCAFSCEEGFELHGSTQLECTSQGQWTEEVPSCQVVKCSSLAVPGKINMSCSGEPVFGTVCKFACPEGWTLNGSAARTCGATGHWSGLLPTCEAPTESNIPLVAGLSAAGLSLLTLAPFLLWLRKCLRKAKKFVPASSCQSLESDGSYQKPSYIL
Chain of Retinoic acid receptor RXR-alpha (Homo sapiens) (P19793 whole entry, looked up, the tested form may be a part): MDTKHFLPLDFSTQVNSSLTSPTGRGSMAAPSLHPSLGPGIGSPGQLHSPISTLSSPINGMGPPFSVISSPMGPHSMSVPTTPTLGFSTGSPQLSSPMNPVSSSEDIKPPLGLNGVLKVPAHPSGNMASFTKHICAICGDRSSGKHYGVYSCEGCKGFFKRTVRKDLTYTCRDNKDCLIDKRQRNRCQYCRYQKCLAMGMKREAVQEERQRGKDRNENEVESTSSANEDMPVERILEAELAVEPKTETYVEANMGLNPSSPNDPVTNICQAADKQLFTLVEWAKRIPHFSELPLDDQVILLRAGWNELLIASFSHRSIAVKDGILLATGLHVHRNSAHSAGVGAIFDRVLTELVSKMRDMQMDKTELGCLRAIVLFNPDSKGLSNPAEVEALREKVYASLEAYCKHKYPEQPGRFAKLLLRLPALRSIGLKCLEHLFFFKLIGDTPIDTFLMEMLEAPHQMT
Chain of human RAR-related Orphan Receptor gamma (RORg), RORC (gene 6097) (P51449 whole entry, looked up, the tested form may be a part): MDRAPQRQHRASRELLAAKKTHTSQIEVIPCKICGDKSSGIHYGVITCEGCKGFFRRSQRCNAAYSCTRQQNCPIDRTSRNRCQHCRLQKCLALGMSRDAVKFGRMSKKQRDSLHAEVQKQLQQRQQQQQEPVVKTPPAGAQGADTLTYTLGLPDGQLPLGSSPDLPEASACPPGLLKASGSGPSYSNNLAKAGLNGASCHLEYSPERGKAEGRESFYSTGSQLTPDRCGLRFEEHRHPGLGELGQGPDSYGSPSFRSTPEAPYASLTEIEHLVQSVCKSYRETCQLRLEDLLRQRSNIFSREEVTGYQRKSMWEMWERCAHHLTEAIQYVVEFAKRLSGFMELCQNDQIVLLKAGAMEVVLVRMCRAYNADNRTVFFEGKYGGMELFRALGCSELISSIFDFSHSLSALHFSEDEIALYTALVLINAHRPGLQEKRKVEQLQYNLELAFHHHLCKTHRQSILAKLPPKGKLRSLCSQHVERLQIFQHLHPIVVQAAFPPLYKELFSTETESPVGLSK
Chain of human Thyroid Receptor alpha (THRa1), THRA (gene 7067) (P10827 whole entry, looked up, the tested form may be a part): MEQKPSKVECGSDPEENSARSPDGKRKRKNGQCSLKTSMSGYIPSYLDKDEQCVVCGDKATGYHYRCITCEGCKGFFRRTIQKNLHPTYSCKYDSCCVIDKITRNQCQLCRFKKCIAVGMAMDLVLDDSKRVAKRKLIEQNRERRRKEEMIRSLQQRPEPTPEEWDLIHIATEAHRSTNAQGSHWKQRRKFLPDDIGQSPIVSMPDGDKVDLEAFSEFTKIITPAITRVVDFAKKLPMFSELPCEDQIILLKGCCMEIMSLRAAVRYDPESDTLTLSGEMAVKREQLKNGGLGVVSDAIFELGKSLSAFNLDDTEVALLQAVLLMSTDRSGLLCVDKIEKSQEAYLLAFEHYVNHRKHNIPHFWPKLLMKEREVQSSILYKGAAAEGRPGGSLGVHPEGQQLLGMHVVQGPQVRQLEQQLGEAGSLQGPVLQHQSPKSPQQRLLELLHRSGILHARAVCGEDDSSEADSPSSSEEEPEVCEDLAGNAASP
Chain of human Retinoid X Receptor beta (RXRb), RXRB (gene 6257) (P28702 whole entry, looked up, the tested form may be a part): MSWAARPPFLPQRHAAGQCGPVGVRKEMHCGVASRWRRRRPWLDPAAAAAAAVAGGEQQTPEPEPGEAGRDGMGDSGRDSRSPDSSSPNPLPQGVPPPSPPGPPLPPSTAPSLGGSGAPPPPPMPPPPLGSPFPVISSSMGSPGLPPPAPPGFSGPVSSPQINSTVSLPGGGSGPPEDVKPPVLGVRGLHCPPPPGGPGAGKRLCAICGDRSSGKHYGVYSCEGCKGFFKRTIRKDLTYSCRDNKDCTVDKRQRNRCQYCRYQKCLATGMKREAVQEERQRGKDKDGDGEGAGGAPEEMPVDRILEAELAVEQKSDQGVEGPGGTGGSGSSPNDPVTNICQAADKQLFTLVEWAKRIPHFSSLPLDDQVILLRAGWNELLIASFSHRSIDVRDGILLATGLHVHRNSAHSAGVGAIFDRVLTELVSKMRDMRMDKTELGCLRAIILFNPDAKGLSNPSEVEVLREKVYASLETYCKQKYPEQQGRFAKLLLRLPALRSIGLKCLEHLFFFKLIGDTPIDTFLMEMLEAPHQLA
Chain of human RAR-related Orphan Receptor beta (RORb), RORB (gene 6096) (Q92753 whole entry, looked up, the tested form may be a part): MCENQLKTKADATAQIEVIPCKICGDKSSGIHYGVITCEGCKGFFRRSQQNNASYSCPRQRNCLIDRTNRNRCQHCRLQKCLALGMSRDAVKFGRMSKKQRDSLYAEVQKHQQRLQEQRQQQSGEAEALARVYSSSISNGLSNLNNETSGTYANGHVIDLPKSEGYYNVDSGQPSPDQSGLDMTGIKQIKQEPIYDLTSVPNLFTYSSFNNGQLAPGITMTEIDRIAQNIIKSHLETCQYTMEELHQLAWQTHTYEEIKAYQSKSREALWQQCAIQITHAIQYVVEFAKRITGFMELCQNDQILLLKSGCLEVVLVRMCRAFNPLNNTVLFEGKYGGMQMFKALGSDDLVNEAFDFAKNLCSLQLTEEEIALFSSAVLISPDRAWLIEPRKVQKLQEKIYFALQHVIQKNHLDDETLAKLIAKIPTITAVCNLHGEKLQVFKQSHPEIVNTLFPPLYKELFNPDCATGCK

O=S(=O)(O)C(F)(F)C(F)(F)C(F)(F)C(F)(F)C(F)(F)C(F)(F)F
active: [14] 44.3 µM and 37.7 µM
inactive: [1] | [2] | [3] | [4] | [5] | [6] | [7] | [8] | [9] | [10] | [11] | [12] | [13] | [14] | [15] | [16]

CCC(=O)O[C@H]1CC[C@H]2[C@@H]3CCC4=CC(=O)CC[C@]4(C)[C@H]3CC[C@]12C
active: [5] 32.6 µM | [7] 29 µM | [8] 31.8 µM | [9] 33.9 µM | [10] 27.3 µM | [11] 38.8 µM | [13] 28.4 µM | [15] 33.5 µM
inactive: [2] | [3] | [4] | [17] | [6] | [12] | [14] | [18] | [16]

OCC(O)CO
inactive: [2] | [3] | [4]

CCC(C)(CC)c1cc(NC(=O)c2c(OC)cccc2OC)on1
inactive: [2] | [4] | [5] | [6] | [7] | [8] | [9] | [10] | [11] | [12] | [13] | [14] | [19] | [15] | [16]

O=C(O)C(F)(F)C(F)(F)C(F)(F)C(F)(F)C(F)(F)C(F)(F)C(F)(F)C(F)(F)C(F)(F)F
inactive: [1] | [2] | [3] | [17] | [5] | [8] | [10] | [11] | [14] | [16]
active: [4] 18.1 µM and 13.4 µM and 13.2 µM | [5] 53.8 µM and 54.9 µM | [6] 18.5 µM and 11.9 µM and 13.4 µM | [7] 32.5 µM and 54.6 µM and 52.9 µM | [8] 48.2 µM and 53.7 µM | [9] 33.2 µM and 53.3 µM and 56.7 µM | [10] 53.6 µM and 47 µM | [11] 58.5 µM and 52.5 µM | [13] 31.3 µM and 53 µM and 51.6 µM | [14] 32.4 µM | [15] 36.5 µM and 52.1 µM and 55 µM | [18] 29.6 µM and 12.6 µM and 15.8 µM

ClC(Cl)=C(c1ccc(Cl)cc1)c1ccc(Cl)cc1
inactive: [1] | [3] | [17] | [6] | [12] | [16]
active: [4] 17.5 µM [middle of 4 runs] | [5] 30.7 µM | [8] 20 µM | [9] 30.5 µM | [10] 32.1 µM | [11] 35 µM | [13] 29.2 µM | [14] 25.2 µM | [15] 30.6 µM

O=C(O)C(F)(F)C(F)(F)C(F)(F)C(F)(F)C(F)(F)C(F)(F)C(F)(F)C(F)(F)F
inactive: [1] | [2] | [3] | [17] | [5] | [7] | [8] | [9] | [10] | [11] | [12] | [13] | [14] | [15] | [16]
active: [4] 13.3 µM and 41.1 µM and 26.3 µM | [6] 35 µM and 49.9 µM and 46.6 µM | [7] 54.7 µM | [9] 57.3 µM and 55 µM | [13] 54.3 µM and 51.6 µM | [14] 52.4 µM and 50.9 µM | [15] 44 µM and 46.1 µM | [18] 34.8 µM and 49.8 µM
